Results on 42 molecules are retold here after PMC4336329 (PLoS ONE, 2015).

Screen size: about 310,000 compounds; about 14,000 (4.5%) showed an effect of 50% or more. The effect is printed as a negative number. The list comes from a sample in which strong results are over-represented; it also holds similar structures and randomly drawn compounds.
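Also: peak tail current of the secondary pulse compared with the same well before compound.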

human ether-à-go-go-related gene (hERG) potassium channel, sequence (Q12809 whole entry, looked up): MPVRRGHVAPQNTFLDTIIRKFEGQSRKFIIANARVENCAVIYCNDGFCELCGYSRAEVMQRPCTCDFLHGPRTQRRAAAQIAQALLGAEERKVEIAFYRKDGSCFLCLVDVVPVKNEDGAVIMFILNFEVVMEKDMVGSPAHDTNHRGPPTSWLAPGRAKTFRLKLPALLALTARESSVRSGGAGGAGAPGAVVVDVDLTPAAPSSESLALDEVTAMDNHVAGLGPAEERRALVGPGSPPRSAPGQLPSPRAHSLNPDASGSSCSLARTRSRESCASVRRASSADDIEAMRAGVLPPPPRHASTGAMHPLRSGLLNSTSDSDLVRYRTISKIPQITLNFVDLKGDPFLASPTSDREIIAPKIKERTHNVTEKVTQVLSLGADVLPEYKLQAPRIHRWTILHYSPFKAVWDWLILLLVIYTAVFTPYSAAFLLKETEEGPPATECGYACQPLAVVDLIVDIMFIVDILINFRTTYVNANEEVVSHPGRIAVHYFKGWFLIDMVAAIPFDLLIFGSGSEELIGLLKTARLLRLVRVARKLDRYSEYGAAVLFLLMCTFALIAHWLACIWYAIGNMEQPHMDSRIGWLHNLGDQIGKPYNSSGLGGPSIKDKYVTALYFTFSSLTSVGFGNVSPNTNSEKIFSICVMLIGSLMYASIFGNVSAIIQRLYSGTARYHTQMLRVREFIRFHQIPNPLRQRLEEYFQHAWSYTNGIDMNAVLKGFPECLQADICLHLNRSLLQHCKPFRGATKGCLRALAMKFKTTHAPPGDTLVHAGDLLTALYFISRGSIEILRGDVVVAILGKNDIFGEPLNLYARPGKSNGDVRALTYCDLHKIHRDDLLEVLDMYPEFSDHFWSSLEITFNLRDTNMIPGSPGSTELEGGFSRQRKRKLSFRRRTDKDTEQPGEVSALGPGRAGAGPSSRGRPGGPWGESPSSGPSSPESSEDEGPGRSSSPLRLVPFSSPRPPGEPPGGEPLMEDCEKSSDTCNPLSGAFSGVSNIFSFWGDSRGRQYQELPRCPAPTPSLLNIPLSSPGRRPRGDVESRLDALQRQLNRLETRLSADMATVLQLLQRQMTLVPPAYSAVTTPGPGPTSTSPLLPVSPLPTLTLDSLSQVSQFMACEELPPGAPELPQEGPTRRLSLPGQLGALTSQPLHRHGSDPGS

This test concerns the target human ether-à-go-go-related gene (hERG) potassium channel (human, UniProt Q12809). Description: primary screen, population patch clamp on CHO cells stably expressing hERG; higher = less effect of the substance.
In the case of `CSc1ncc(CN2CCCC(C(=O)c3ccc(C(C)(C)C)cc3)C2)cn1` (stereo not drawn), the “hERG current change (%, negative = inhibition) at 10uM” value is -31.9%.
In the case of `CCC(C(=O)Nc1cc(C)nn1-c1nc(C)cc(C)n1)c1ccccc1` (stereo not drawn), the “hERG current change (%, negative = inhibition) at 10uM” value was -67.7%.
The value for `COC(=O)c1ccccc1NC(=O)c1ccc(COc2cccc3ccccc23)o1` was 0.342%.
As to `O=C(COC(=O)CSc1ccc(F)cc1)NNC(=O)c1ccc([N+](=O)[O-])cc1`, the “hERG current change (%, negative = inhibition) at 10uM” value was -30.2%.
The value for `Cc1ccc2nc(Nc3ccc(C)c(C)c3)c3nncn3c2c1` was 14.5%; that for `O=C(O)/C(=C\c1cccs1)c1ccccc1` was 0.00478%.
Consider `CN(C)c1ccc(C(=S)Nc2ccccc2)cc1`, for which the “hERG current change (%, negative = inhibition) at 10uM” value is given as 12.5%.
As for `CC(CCN1CCN(CCO)CC1)c1ccccc1` (stereo not drawn), the “hERG current change (%, negative = inhibition) at 10uM” value is given as 9.32%.
`COc1ccc(CCNCc2ccc(OCc3ccc(Cl)nc3)c(OC)c2)cc1OC.Cl`: the “hERG current change (%, negative = inhibition) at 10uM” value is -63.3%.
The value for `COc1ccc(CC(=O)Nc2cc(Cl)ccc2O)cc1` was -1.45%; that for `Cc1c(N(C)C)nc2ccccc2c1N.O=C(O)C(=O)O` was -46.5%; that for `CCN(CC)CCn1c(=S)[nH]c2ncccc2c1=O` was -20.5%.
The same measure for `CCN1CCN(c2nc3c(C)cccn3c(=O)c2/C=C(\C#N)S(=O)(=O)c2ccc(Cl)cc2)CC1`: -44.9%; for `COc1cc(CN2CC=C(c3ccc(F)cc3)CC2)cc(OC)c1`: -57.3%.
Consider `COc1ccc(OC)c(-n2cnc3cc(C(=O)O)ccc32)c1`, for which the “hERG current change (%, negative = inhibition) at 10uM” value is on record as 3.06%.
Consider `CC(=O)N1CCN(c2ccc(NC(=O)c3ccc4c(c3)OCCO4)cc2Cl)CC1`, for which the “hERG current change (%, negative = inhibition) at 10uM” value is on record as -64.7%.
The value for `CCC1c2ccc(C)n2CCN1C(=O)Nc1ccccc1C(=O)OC` (stereo not drawn) was 6.11%; that for `CCCn1c(N2CCN(Cc3ccc(Cl)cc3)CC2)nc2ccccc21.Cl` was -69.8%; that for `CCc1cccc(NC(=O)CCCN2C(=O)C(c3ccccc3)Oc3cccnc32)c1` (stereo not drawn) was -2.79%.
Turning to `Cc1ccc(C(C)C)cc1OCC(=O)NNC(=O)Nc1ccccc1`, the “hERG current change (%, negative = inhibition) at 10uM” value turned out to be 28.3%.
In the case of `CCOC(=O)CCC(=O)c1c(C)oc2ccc(OC)cc12`, the “hERG current change (%, negative = inhibition) at 10uM” value is recorded as -57.2%.
As to `Cc1ccc(S(=O)(=O)/C(C#N)=C/c2c(Oc3ccc(Cl)cc3)nc3c(C)cccn3c2=O)cc1`, the “hERG current change (%, negative = inhibition) at 10uM” value was 19.3%.
As for `CCC(c1nnnn1CCc1ccccc1)N1CCN(C(=O)c2ccco2)CC1.Cl` (stereo not drawn), the “hERG current change (%, negative = inhibition) at 10uM” value is -28%.
Regarding `COc1ccc(NC(=O)c2ccccn2)cc1OC`, the “hERG current change (%, negative = inhibition) at 10uM” value is 3.32%.
As for `CCc1ccc(C(=O)c2cncc(Br)c2)cc1`, the “hERG current change (%, negative = inhibition) at 10uM” value is -18.3%.
On to `CCCCOc1ccc(CSc2n[nH]c(C)n2)cc1`, for which the “hERG current change (%, negative = inhibition) at 10uM” value worked out at -1.41%.
`Cc1ccc(Cn2c(C(CO)Nc3nc(-c4ccc(Cl)c([N+](=O)[O-])c4)cs3)nc3ccccc32)cc1` (stereo not drawn): the “hERG current change (%, negative = inhibition) at 10uM” value is 7.56%.
`CCOCCCNC(=O)c1cc(C)nn1-c1ccccc1`: the “hERG current change (%, negative = inhibition) at 10uM” value is recorded as 11%.
Regarding `O=C(CN1CCN(Cc2ccccc2Cl)CC1)N/N=C/C=C/c1ccccc1[N+](=O)[O-]`, the “hERG current change (%, negative = inhibition) at 10uM” value was -71.6%.
As to `COc1ccc(/C=C/C(=O)NCCCn2ccnc2)cc1`, the “hERG current change (%, negative = inhibition) at 10uM” value is -30.9%.
Consider `CN(C)S(=O)(=O)N1CCN(C(=O)c2ccccc2)CC1`, for which the “hERG current change (%, negative = inhibition) at 10uM” value was found to be 8.25%.
The same measure for `Cc1ccc(N2C(=O)C(CN(C)C)C2c2ccccc2)cc1` (stereo not drawn): -33.1%.
With `CCOc1ccc(NC(=O)CN2C(=O)NC(C)(c3ccc(OC(F)F)cc3)C2=O)cc1` (stereo not drawn), the “hERG current change (%, negative = inhibition) at 10uM” value is -16.1%.
`COC(=O)CCCC[C@@H]1SC[C@@H](NC(=O)OC)[C@@H]1NC(=O)OC`: the “hERG current change (%, negative = inhibition) at 10uM” value was 5.49%.
In the case of `Cc1nn(Cc2ccccc2Cl)c2sc(C(=O)NC(C)(C)C)cc12`, the “hERG current change (%, negative = inhibition) at 10uM” value is given as 10.7%.
`O=C(CSc1nnc(Cc2ccsc2)o1)c1ccccc1`: the “hERG current change (%, negative = inhibition) at 10uM” value is -16.7%.
With `COC(=O)c1ccc(C)c(NC(=O)C(CCSC)NC(=O)c2cc(OC)c(OC)c(OC)c2)c1` (stereo not drawn), the “hERG current change (%, negative = inhibition) at 10uM” value worked out at 13.6%.
In the case of `CC1CCCCC1NC(=O)C1CCN(c2c3c(nc4ncnn24)CCC3)CC1` (stereo not drawn), the “hERG current change (%, negative = inhibition) at 10uM” value worked out at 4.49%.
Regarding `O=C1COc2ccc(S(=O)(=O)CCC(=O)N3CCN(c4ccccc4)CC3)cc2N1`, the “hERG current change (%, negative = inhibition) at 10uM” value is on record as -13.1%.
Consider `CCOc1ccccc1NC(=O)c1cnc(NS(=O)(=O)c2ccccc2)nc1`, for which the “hERG current change (%, negative = inhibition) at 10uM” value is reported as 17.8%.
The value for `C/C=C/C1=CC(=O)C[C@H](c2ccc(F)cc2)C1` was -34.3%; that for `CCCn1cnc2cc(NCc3ccccc3O)ccc21` was -0.21%.
